Assay results taken from PubChem BioAssay AID743286 (National Center for Advancing Translational Sciences (NCATS), 2014).
The whole screen tested about 1,100 compounds, of which about 340 (31%) were called active. Roughly 40% stayed inconclusive and do not appear here. The call rests on the fitted dose curve; in most records, active means well fitted inhibition curve with a large enough effect; inconclusive means small, poorly fitted or top-dose-only effect; inactive means flat fitted curve, though single readings scatter. These entries were drawn from the full list.

target: Phosphatidylinositol 5-phosphate 4-kinase type-2 alpha (Homo sapiens) (UniProt P48426); assay: qHTS for Inhibitors of PI5P4K: Confirmation in Primary Assay; conditions: PI5P4Kalpha enzyme, ADP-Glo luminescence, 60 min; series mostly up to 76.9 µM; activity change, negative = inhibition: at the top concentration; further: nearly all actives have a fitted effect of over 65% in size
Sequence (P48426 whole entry, looked up): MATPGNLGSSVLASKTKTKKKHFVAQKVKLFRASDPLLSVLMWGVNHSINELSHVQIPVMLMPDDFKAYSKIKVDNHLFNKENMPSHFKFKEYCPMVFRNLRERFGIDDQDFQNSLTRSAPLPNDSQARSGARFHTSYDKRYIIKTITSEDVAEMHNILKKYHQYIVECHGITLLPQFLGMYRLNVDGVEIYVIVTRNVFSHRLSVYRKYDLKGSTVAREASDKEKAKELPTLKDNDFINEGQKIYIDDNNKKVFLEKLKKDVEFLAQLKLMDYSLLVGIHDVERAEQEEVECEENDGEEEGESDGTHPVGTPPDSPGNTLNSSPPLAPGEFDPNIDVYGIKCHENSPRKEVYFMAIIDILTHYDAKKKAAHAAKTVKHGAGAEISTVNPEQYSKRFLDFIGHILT
Summary of the method: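 PI5P4Kα with lipid substrate in 0.038 M HEPES pH 7.4, 0.28 mM EGTA, 0.1% CHAPS, 5% DMSO; compounds pinned in, reaction started with 5 microM ATP, 60 min at room temperature. ADP formed read by ADP-Glo luminescence.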
On the % scale 0 is the no-effect control and ±100 the full control effect; potency means the concentration at half of the fitted maximal effect.

| SMILES | activity change, negative = inhibition | Potency |
| --- | --- | --- |
| Cc1ccc(C)c(S(=O)(=O)Nc2ccc3oc(C)c(C(=O)O)c3c2)c1 |  | 15.8 µM (active) |
| O=C(Nc1ccccc1Cl)c1ccc2nccnc2c1 | -5.39% (inactive) |  |
| COc1cc(Cl)c(C)cc1NC(=O)CSc1sc2c(O)cc(=O)[nH]c2c1C#N |  | 5.01 µM (active) |
| Cc1cc(NC(=O)CCCn2cc([N+](=O)[O-])cn2)n(Cc2ccc(F)cc2)n1 | -0.367% (inactive) |  |
| Cc1nc(N)sc1-c1csc(Nc2cccc(C(=O)O)c2)n1 |  | 15.8 µM (active) |
| Cc1c(C(=O)O)sc2ncnc(N3CCCCC3C)c12 (configuration not stated) |  | 10 µM (active) |
| c1ccc(CNc2nc(NCC3CC3)nc3cc(-c4ccccc4)sc23)cc1 |  | 12.6 µM (active) |
| COC(=O)C1CCN(C(=O)c2cc(-c3ccco3)nc3ccccc23)CC1 |  | 3.98 µM (active) |
| COc1ccc(CC(=O)NCC(=O)NC(Cc2ccccc2)C(=O)O)cc1 (configuration not stated) | 4.47% (inactive) |  |
| COC(=O)Cc1c(C)nc2nc(-c3ccc(C)cc3)[nH]n2c1=O |  | 6.31 µM (active) |
| Cc1cccc(-n2c(SCC(N)=O)nc3c(c2=O)C2(CCCC2)Cc2ccccc2-3)c1 | 3.23% (inactive) |  |
| CN(C)C(=S)NCc1ccccc1 | 0.0461% (inactive) |  |
| Cc1ccc(C(CCN(Cc2ccccc2)C(=O)c2ccco2)c2ccco2)cc1 (configuration not stated) |  | 14.1 µM (active) |
| Cc1cnc(NC(=O)CSc2c(Cl)cccc2Cl)s1 | -18.7% (inactive) |  |
| CCC1CCCCN1C(=O)Cn1nc([N+](=O)[O-])c(Cl)c1C (configuration not stated) | -4.34% (inactive) |  |
| O=C(Nc1ccc(-c2nc3ncccc3o2)cc1)c1ccco1 | -14.4% (inactive) |  |
| O=S(=O)(c1ccc2nc(-c3ccco3)c(-c3ccco3)nc2c1)N1CCOCC1 |  | 15.8 µM (active) |
| O=C(Nc1ccc2nc(-c3ccco3)c(-c3ccco3)nc2c1)N1CCN(c2ccccn2)CC1 |  | 11.2 µM (active) |
| Cc1cc(O)ccc1Nc1cc(-c2cccc(N(C)C)c2)ncn1 |  | 12.6 µM (active) |
| CS(=O)(=O)c1ccc(C(=O)Nc2nc(-c3ccco3)c(-c3ccco3)s2)cc1 | -27.4% (inactive) |  |
| Cc1ccc(NC(=O)CN(C)C(=O)COc2ccc(C(=O)c3ccc(F)cc3)cc2)cc1 | 7.3% (inactive) |  |
| COc1cccc2cc(C(C)N(CCCN3CCOCC3)C(=O)Nc3ccccc3)oc12 (configuration not stated) | 1.88% (inactive) |  |
| CCCCNC(=O)C1(C)CCC(=O)N1c1cc(C(C)(C)C)nn1C (configuration not stated) | 4.31% (inactive) |  |

| SMILES | activity change, negative = inhibition | Potency |
| --- | --- | --- |
| CCc1ccccc1N1CSC2=C(C#N)C(c3ccccc3F)CC(=O)N2C1 (configuration not stated) |  | 14.1 µM (active) |
| Cc1sc2ncnc(NC(C)C(=O)O)c2c1C (configuration not stated) |  | 3.98 µM (active) |
| N#Cc1cc(-c2ccccc2)nn1-c1ccccc1 |  | 10 µM (active) |
| O=C(Nc1nnc(COc2ccc(Cl)cc2)s1)c1cccs1 | -13.3% (inactive) |  |
| COc1ccccc1Cc1c(-c2ccco2)nc2cc(C)c(Br)c(C)n12 | -23.8% (inactive) |  |
| COc1ccc(NC(=O)CSc2nnc(-c3ccco3)c(-c3ccco3)n2)cc1OC | -19.8% (inactive) |  |
| O=C(c1cccc(-n2cccc2)c1)N1CCN(S(=O)(=O)c2ccccc2)CC1 |  | 3.98 µM (active) |
| COc1ccc(CCNC(=O)c2cc(-c3ccco3)nc3ccccc23)cc1 |  | 15.8 µM (active) |
| O=C(CCS(=O)(=O)c1ccc2c(c1)NC(=O)CS2)NCCc1ccc(Cl)cc1 | -2.61% (inactive) |  |
| COc1ccc(OC)c(NC(=O)CN(Cc2ccc(F)cc2)C2CCCCC2)c1 | -1.93% (inactive) |  |
| Cc1ccc(C)c(NC(=O)c2ccc3c(c2)N(Cc2ccc(F)cc2)C(=O)CS3=O)c1 (configuration not stated) | -0.517% (inactive) |  |
| Cc1nn(-c2ccccc2)c2nc(=O)n(-c3ccccc3)cc12 | -3.35% (inactive) |  |
| CCOc1ccc(CCNS(=O)(=O)c2cn(C)cn2)cc1OCC | -0.0108% (inactive) |  |
| Cn1c(=O)oc2cc(S(=O)(=O)Nc3ccccc3)ccc21 | -5.26% (inactive) |  |
| Cc1ccc(-c2nc3c(c(=O)[nH]c(=O)n3Cc3ccccc3)n2C)o1 |  | 5.62 µM (active) |
| CCn1nc(CC(=O)Nc2nnc(CC(=O)N3CCOCC3)s2)c2ccccc2c1=O | -0.277% (inactive) |  |
| N#CC1=C2SCN(c3ccc(F)cc3)CN2C(=O)CC1c1cccc(F)c1 (configuration not stated) |  | 20 µM (active) |
| O=C(Nc1cccc2cccnc12)c1csc(COCCO)n1 | -0.498% (inactive) |  |
| Cc1ccc(-c2cc(C(=O)O)c3cc(Br)ccc3n2)o1 |  | 25.1 µM (active) |
| NC(=O)c1ccsc1NC(=O)c1ccc([N+](=O)[O-])o1 |  | 12.6 µM (active) |
| N#Cc1c(SCC(=O)Nc2nc3ccccc3s2)sc2c(O)cc(=O)[nH]c12 |  | 6.31 µM (active) |
| CCc1nnc(NC(=O)c2ccc(S(C)(=O)=O)cc2)s1 | -2.39% (inactive) |  |
| CCc1nnc(NC(=O)c2cc(-c3ccc(C)o3)nc3ccccc23)s1 | -23.9% (inactive) |  |

| SMILES | activity change, negative = inhibition | Potency |
| --- | --- | --- |
| COc1ccc(NC(=O)CN(C)C(=O)c2cc(-c3ccco3)nc3ccccc23)cc1 |  | 5.01 µM (active) |
| CCOC(=O)C1CCCN(C(=O)c2cc(-c3ccco3)nc3ccccc23)C1 (configuration not stated) |  | 3.16 µM (active) |
| CCN1CCN(C(=O)Cn2nc(-c3ccc(Cl)cc3)ccc2=O)CC1 | 7.36% (inactive) |  |
| CC1Cc2ccccc2N1C(=O)COC(=O)CCc1nc2ccccc2c(=O)[nH]1 (configuration not stated) | -11.1% (inactive) |  |
| CCOc1ccc(C(Nc2cccnc2)c2cc(Cl)c3cccnc3c2O)cc1 (configuration not stated) |  | 6.31 µM (active) |
| C[C@H](CO)N1C[C@H](C)[C@@H](CN(C)S(=O)(=O)c2ccc3c(c2)OCCCO3)OCc2cnnn2CCCC1=O | 0.696% (inactive) |  |
| Cc1ccc([N+](=O)[O-])cc1Nc1nc(N2CCOCC2)nc(N2CCOCC2)n1 | 2.38% (inactive) |  |
| O=c1[nH]c2ccccc2n2c(-c3ccccc3)nnc12 |  | 5.01 µM (active) |
| Cc1cccc(C)c1NC(=O)C(c1ccc(C(F)(F)F)cc1)n1c(=O)c(-c2ccco2)nc2ccccc21 (configuration not stated) | -26.5% (inactive) |  |
| O=C(CCS(=O)(=O)c1ccc(Br)cc1)NCc1ccc(F)cc1 | -6.2% (inactive) |  |
| CN1CCN(S(=O)(=O)c2ccc(N3CCc4ccccc4C3)nc2)CC1 | -1.8% (inactive) |  |
| O=C(CSc1nc2[nH]c(=O)cc(O)c2s1)Nc1ccc(Cl)c(C(F)(F)F)c1 | -29.7% (inactive) |  |
| O=C(NCc1ccco1)c1ccc([N+](=O)[O-])o1 |  | 31.6 µM (active) |
| COc1ccc(C(=O)NC(CCSC)C(=O)N2CCCCCC2)cc1 (configuration not stated) | -0.697% (inactive) |  |
| Nc1cc(-c2ccncc2)c[nH]c1=O | -15.9% (inactive) |  |
| COc1ccc(C2=NCCn3nc4cc(OC)ccc4c32)cc1 | -6.76% (inactive) |  |
| Cc1cccc(Nc2nc(NCc3ccco3)c3ccccc3n2)c1 |  | 35.5 µM (active) |
| CCN(CC(=O)Nc1ccc(OC)cc1)C(=O)c1ccc([N+](=O)[O-])cc1 | -0.54% (inactive) |  |
| CCOc1ccc(S(=O)(=O)N2CCN(c3ccc(C)cc3C)CC2)cc1 | 11.9% (inactive) |  |
| O=C(NCCCN1CCOCC1)c1sc2cc([N+](=O)[O-])ccc2c1Cl |  | 14.1 µM (active) |
| COc1ccc(NC(C)=O)cc1NC(=O)CSc1nc2ncccc2[nH]1 | 1.09% (inactive) |  |
